Measured values taken from PubChem BioAssay (NCATS).
Where “and” joins values, the source holds several entries; their conditions need not be identical. Equal entries are not always repeated. Results filed as inconclusive are left out. Entries that show only a call come without a potency. A number with no mark means an inactive call. Calls of active or inactive are those of the source. Unless noted, calls come from the whole dose curve; as a rule, active = well fitted curve in the direction sought with a large enough effect; inconclusive = small, poorly fitted or top-dose-only effect, or another doubt; inactive = no such curve, though single readings can be large; an effect the other way counts as inactive or inconclusive.

What was measured:
[1] = qHTS for Inhibitors of Plasmodium falciparum (DD2) proliferation (AID 504314);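 note: parasite DNA measured by SYBR Green fluorescence after red cell lysis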
Procedure, shortened: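 Erythrocytes infected with P. falciparum (0.3% parasitemia, 2.5% hematocrit final) were incubated with compounds for 72 h at 37C, 5% CO2. Parasite DNA was detected by SYBR Green I fluorescence after saponin/Triton lysis, normalized to artemisinin (0.29 uM) and DMSO controls.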

[2] = qHTS for Inhibitors of Plasmodium falciparum (GB4) proliferation (AID 504315); note: nearly all actives have a fitted effect of over 50% in size; note: potency is the fitted concentration of half-maximal effect
Procedure, shortened: (§1)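 Erythrocytes infected with P. falciparum line (0.3% parasitemia, 2.5% hematocrit final) incubated with compounds 72 h at 37 °C, 5% CO2; SYBR Green lysis buffer added, fluorescence read next day. Normalized to 0.29 uM artemisinin and DMSO.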

[3] = qHTS for Inhibitors of Plasmodium falciparum (7G8) proliferation (AID 504316); note: nearly all actives have a fitted effect of over 65% in size; note: potency is the fitted concentration of half-maximal effect
Procedure, shortened: as §1

[4] = qHTS for Inhibitors of Plasmodium falciparum (HB3) proliferation (AID 504318); note: nearly all actives have a fitted effect of over 60% in size; note: potency is the fitted concentration of half-maximal effect
Procedure, shortened: as §1

[5] = target: Atrial natriuretic peptide receptor 1 (Homo sapiens) (UniProt P16066); test: Natriuretic polypeptide receptor (hNpr1) antagonism - Pilot CMLD screen (AID 1347052; calls by dose curve;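 note: HEK293 cells with hNpr1 stimulated by hNppA peptide at 0.1 nM; cGMP level read as GloSensor luciferase luminescence after agonist stimulation; series mostly up to about 9.2 µM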)
Atrial natriuretic peptide receptor 1 (Homo sapiens), sequence (P16066 whole entry, looked up): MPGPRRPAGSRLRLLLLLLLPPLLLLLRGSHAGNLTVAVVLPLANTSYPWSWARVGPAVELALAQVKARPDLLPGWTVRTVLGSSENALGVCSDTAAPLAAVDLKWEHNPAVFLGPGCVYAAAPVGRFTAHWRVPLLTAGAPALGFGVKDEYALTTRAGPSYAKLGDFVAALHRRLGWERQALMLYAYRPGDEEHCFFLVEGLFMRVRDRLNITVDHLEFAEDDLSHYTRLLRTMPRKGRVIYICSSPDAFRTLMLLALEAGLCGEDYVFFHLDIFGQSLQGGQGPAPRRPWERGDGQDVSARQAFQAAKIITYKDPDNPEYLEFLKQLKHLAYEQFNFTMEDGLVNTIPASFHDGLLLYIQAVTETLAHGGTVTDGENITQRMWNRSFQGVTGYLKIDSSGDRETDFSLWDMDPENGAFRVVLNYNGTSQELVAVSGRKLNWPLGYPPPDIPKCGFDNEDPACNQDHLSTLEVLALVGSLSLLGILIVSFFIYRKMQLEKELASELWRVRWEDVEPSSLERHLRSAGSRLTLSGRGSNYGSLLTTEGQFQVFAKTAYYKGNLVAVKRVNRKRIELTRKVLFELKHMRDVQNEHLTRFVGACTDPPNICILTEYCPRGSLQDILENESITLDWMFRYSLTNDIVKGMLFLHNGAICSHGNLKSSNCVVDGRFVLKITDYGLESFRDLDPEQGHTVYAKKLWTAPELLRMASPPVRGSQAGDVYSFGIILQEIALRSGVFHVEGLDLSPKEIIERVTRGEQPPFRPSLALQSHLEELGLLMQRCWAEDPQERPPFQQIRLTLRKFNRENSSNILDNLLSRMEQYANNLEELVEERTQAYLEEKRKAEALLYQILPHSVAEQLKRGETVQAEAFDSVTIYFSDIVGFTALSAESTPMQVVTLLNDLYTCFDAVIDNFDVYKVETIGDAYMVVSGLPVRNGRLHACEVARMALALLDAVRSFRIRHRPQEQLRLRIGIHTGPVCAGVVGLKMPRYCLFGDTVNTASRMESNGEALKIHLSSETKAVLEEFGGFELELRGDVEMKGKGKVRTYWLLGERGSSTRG

C=CCC(O)(C#Cc1ccccc1)c1ccccc1 (stereo not given)
Potency [1]: inactive | Potency [2]: inactive | Potency [3]: inactive | Potency [4]: inactive | Potency [5]: inactive

COC(=O)[C@@H]1[C@@H](c2ccccc2)NC(=O)N(Cc2ccccc2)[C@@H]1C
Potency [1]: inactive | Potency [2]: inactive | Potency [3]: inactive | Potency [4]: inactive | Potency [5]: inactive

Cc1cccc(C)c1Nc1oc(-c2ccccc2)nc1-c1ccccc1
Potency [1]: inactive | Potency [2]: inactive | Potency [3]: inactive | Potency [4]: inactive | Potency [5]: inactive

O=C1NC[C@H](c2ccccc2)N1
Potency [1]: inactive | Potency [2]: inactive | Potency [3]: inactive | Potency [4]: inactive | Potency [5]: inactive

CC1(OC(=O)c2cnc3ccccc3n2)C(=O)C=C2C=C(C3CC3)OC=C2C1=O (stereo not given)
Potency [1]: inactive | Potency [2]: inactive | Potency [3]: inactive | Potency [4]: inactive | Potency [5]: inactive

COC(=O)NC(C(=O)OC)(C(=O)OC)c1ccccc1
Potency [1]: inactive | Potency [2]: inactive | Potency [3]: inactive | Potency [4]: inactive | Potency [5]: inactive

C=CCOC(=O)C(C(C)=O)[C@@H](NC(=O)OC)c1cccc(C)c1 (stereo not given in full)
Potency [1]: inactive | Potency [2]: inactive | Potency [3]: inactive | Potency [4]: inactive | Potency [5]: inactive

CCCC[C@]12Cc3c(ccc4ccccc34)[C@H](O1)c1c(cc(C)oc1=O)O2
Potency [1]: inactive | Potency [2]: inactive | Potency [3]: inactive | Potency [4]: inactive | Potency [5]: inactive

O=C(c1ccccc1)[C@@H]1O[C@@H]1c1ccccc1
Potency [1]: inactive | Potency [2]: inactive | Potency [3]: inactive | Potency [4]: inactive | Potency [5]: inactive

COC(=O)C1=C[C@]2(c3ccccc3C[C@H](OC)[C@@H]2C)[C@H]2C=C[C@H]1C2
Potency [1]: inactive | Potency [2]: inactive | Potency [3]: inactive | Potency [4]: inactive | Potency [5]: inactive

CCCCc1nc2c(c3c1C[C@H](C)OC3)CN(C(=O)c1cccnc1)CC2
Potency [1]: inactive | Potency [2]: inactive | Potency [3]: inactive | Potency [4]: inactive | Potency [5]: inactive

CCOC(=O)C1(C(=O)OCC)Cc2ccc(C(C)=O)cc2C1
Potency [1]: inactive | Potency [2]: inactive | Potency [3]: inactive | Potency [4]: inactive | Potency [5]: inactive

CC#CCN1C(=O)NC(c2ccccc2)C(C#N)=C1C (stereo not given)
Potency [1]: inactive | Potency [2]: inactive | Potency [3]: inactive | Potency [4]: inactive | Potency [5]: inactive

C[C@@H]1NC(=O)[C@@H](C)COC(=O)[C@H](C)NC(=O)[C@@H](C)COC1=O
Potency [1]: inactive | Potency [2]: inactive | Potency [3]: inactive | Potency [4]: inactive | Potency [5]: inactive

COc1ccc(-c2nc3c(c4c2C[C@H](c2ccccc2)OC4)CN(S(=O)(=O)c2ccc(C)cc2)CC3)c(C)c1
activity, negative = inhibition [1]: -0.2% [at 1.12 µM] | Potency [2]: 1.69 µM (active) | Potency [3]: 1.69 µM (active) and 1.9 µM (active) | Potency [4]: 2.13 µM (active) | Potency [5]: inactive

C=C[C@@]1(C)CCC=C2C(=O)CCC[C@H]21
Potency [1]: inactive | Potency [2]: inactive | Potency [3]: inactive | Potency [4]: inactive | Potency [5]: inactive
